Assay results from PubChem BioAssay (EPA / NIEHS).
Values joined by “and” are separate entries in the source; they are usually repeats but may differ in a detail not shown here. Equal entries are not always repeated. Active and inactive are the calls of the source. The calls were made as follows: active = hit-call score of the fitted dose curve at least 0.9, where 1 is the maximum; inactive = score below 0.9.

Read-out: Tumor necrosis factor (Homo sapiens) (UniProt P01375)
Assay: BSK_BT_xTNFa: BioMAP Diversity Plus: BT Assay for Tumor necrosis factor alpha (TNF-alpha) Biomarker Activity (AID 2284230)
Conditions: primary human B cells with PBMC
Procedure: BSK_BT is a cell-based, multiplexed-readout assay that uses B cell and peripheral blood mononuclear cells, a human vascular primary cell co-culture, with measurements taken at 24 hours after chemical dosing in a microplate: 96-well plate.BSK_BT_xTNFa is an assay component of the BSK_BT assay. It measures secreted TNF-alpha related to regulation of gene expression using LumineX xMAP technology.Data from the assay component BSK_BT_xTNFa was analyzed at the endpoint, BSK_BT_xTNFa, in the positive analysis fitting direction relative to DMSO as the negative control and baseline of activity. Using a type of cytokine quantitation reporter, gain or loss-of-signal activity can be used to understand protein changes. To generalize the intended target to other relatable targets, this assay endpoint is annotated to the 'cytokine' intended target family, where the subfamily is 'inflammatory factor'.
The levels of cell surface (or secreted, indicated by the prefix "s") biomarker endpoints were measured by ELISA. Overt cytotoxicity to cells in confluent adherent cultures (all systems other than the BT system) was assessed by measuring total protein levels using sulforhodamine B (SRB) staining in parallel cultures at the time of biomarker measurements, indicated as SRB endpoints. For proliferation assays for adherent cell types, individual cell types are cultured at sub-confluence and relative cell numbers quantified by SRB staining at time points optimized for each system (48 h: 3C and CASM3C systems; 72 h: BT and HDF3CGF systems; 96 h: SAg system). SRB was performed by staining cells with 0.1% SRB after fixation with 10% TCA and reading wells at 560 nm.Viability and proliferation of PBMC (T cells) was quantified by Alamar Blue reduction for the SAg and BT systems. For PBMC viability (referred to as PBMC Cytotoxicity within the assay endpoint names), cells were plated (75,000/well in a 96-well plate) and then chemical samples added for 1 h before addition of activators, SEB and TSST-1 (20 ng/mL final concentration each). Cells were incubated for 90 h. Then, Alamar Blue (20 uL/well) (Invitrogen, Cat DAL1100) was added for 6 h, and the plates were read with a fluorescence microplate reader at 546/580 nm (excitation/emission). For PBMC proliferation, cells were plated and activated as above but incubated for only 16 h prior to addition of Alamar Blue. Plates were read after 6 h.

Sequence of Tumor necrosis factor (Homo sapiens) (P01375 whole entry, looked up): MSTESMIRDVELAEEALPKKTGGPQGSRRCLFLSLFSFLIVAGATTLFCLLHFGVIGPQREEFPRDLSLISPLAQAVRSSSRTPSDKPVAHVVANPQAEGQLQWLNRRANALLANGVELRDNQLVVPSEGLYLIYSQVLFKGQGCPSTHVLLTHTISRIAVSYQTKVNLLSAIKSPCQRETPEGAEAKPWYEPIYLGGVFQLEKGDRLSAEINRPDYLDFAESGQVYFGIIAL

SMILES | outcome | AC50
CCCCCCCCCCC1CO1 (stereo not given) | inactive | 
Oc1cccc2ccccc12 | inactive | 
OC(C(F)(F)F)(C(F)(F)F)C(O)(C(F)(F)F)C(F)(F)F |  | 41.9 µM (active) and 40.2 µM (active)
CCCCCCCCCCCCCCCCCC[N+](C)(C)C |  | 2.62 µM (active)
COC(=O)/C=C\C(=O)OC | inactive | 
CCCCCCC(O)CCCCCCCCCCC(=O)OC (stereo not given) | inactive | 
CC[N+](CC)(CC(=O)Nc1c(C)cccc1C)Cc1ccccc1 | inactive | 
CCCCCCCCCC/C=C/C1CC(=O)OC1=O (stereo not given) | inactive | 
Cc1cccnc1 | inactive | 
Sc1nc2ccccc2s1 | inactive | 
Cc1cc(-n2nc3ccc(Cl)cc3n2)c(O)c(C(C)(C)C)c1 | inactive | 
O=C(C(=O)c1ccccc1)c1ccccc1 | inactive | 
CN(C)c1ccc(C(c2ccccc2)c2ccc(N(C)C)cc2)cc1 |  | 33.1 µM (active)
CC(C)CC(=O)CC(C)CC(C)C (stereo not given) | inactive | 
CN(C)CCC(c1ccc(Cl)cc1)c1ccccn1 (stereo not given) | inactive | 
